In the supplement of paper PMC10849652:
Of roughly 8,800 targets only a part is listed; those with a hit were picked by preference. About 0.5% of all pairs of compound and target were hits.

Tests used:
Test in all cases: log2 fold change, soluble protein after heating vs DMSO (PISA); higher = thermal stabilisation; K562 lysate, 10 uM; active = over 0.2 and 3.5 SD of the protein, either way, in both replicates (recomputed)
erlotinib = compound: C#Cc1cccc(Nc2ncnc3cc(OCCOC)c(OCCOC)cc23)c1 [erlotinib]
Summary of the method: (§1)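 A 30 min treatment with 10 μM compound was applied to crude K562 extract at 1 mg/mL protein in PBS pH 7.4 with 1 mM MgCl2. Heating for 3 min spanned 48°C-58°C, after which aliquots were pooled, adjusted to 0.5% NP-40 at 4°C and spun at 21,000xg for 90 min. TMTpro 16plex LC-MS/MS of the supernatant, with channel sums equalised, gave values recorded as log-two fold change in thermal stability against solvent controls, from duplicates.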

[1] = compound: C/C(=N\NC(=O)C1=CC(=CC=C1)S(=O)(=O)N2CCOCC2)/C3=C(C=CC(=C3)Cl)O
Summary of the method: as §1

[2] = compound: C1=CC(=CC=C1C2=NC3=C(N2)C=C(C=C3)C(=O)N)OC4=CC=C(C=C4)Cl
Summary of the method: as §1

[3] = compound: C1=CC2=C(C=CC(=C2)/C=C\3/C(=O)NC(=NCC4=CC=CS4)S3)N=C1
Summary of the method: as §1

[4] = compound: C1=CC2=NC=CN=C2C=C1/C=C/3\C(=O)NC(=O)S3
Summary of the method: as §1

[5] = compound: C1=CC=C(C=C1)C2=NC(=C(N2)C3=CC=NC=C3)C4=CC(=C(C=C4)Cl)O
Summary of the method: as §1

[6] = compound: C1=CC=C2C(=C1)C3=NNC4=CC=CC(=C43)C2=O
Summary of the method: as §1

[7] = compound: C1CCN(C1)C(=O)NC2=CC=CC(=C2)NC3=NC=C(C(=N3)NCCC4=CN=CN4)Br
Summary of the method: as §1

[8] = compound: C1CN(CCC1(CC2=CC=C(C=C2)Cl)N)C3=NC=NC4=C3C=CN4
Summary of the method: as §1

IRAK-1-4 Inhibitor I = compound: C1COCCN1CCN2C3=CC=CC=C3N=C2NC(=O)C4=CC(=CC=C4)[N+](=O)[O-] [IRAK-1-4 Inhibitor I]
Summary of the method: as §1

ibrutinib = compound: C=CC(=O)N1CCC[C@@H](n2nc(-c3ccc(Oc4ccccc4)cc3)c3c(N)ncnc32)C1 [ibrutinib]
Summary of the method: as §1

[9] = compound: CC(=O)c1cnc2ccc(-c3cc(Cl)c(O)c(Cl)c3)nc2c1N[C@H]1CC[C@H](CN(C)C)CC1
Summary of the method: as §1

ralimetinib = compound: CC(C)(C)Cn1c(N)nc2ccc(-c3[nH]c(C(C)(C)C)nc3-c3ccc(F)cc3)nc21 [ralimetinib]
Summary of the method: as §1

[10] = compound: CC(C)(O)CC(=O)NCCn1ccc2ncnc(Nc3ccc(Oc4cccc(C(F)(F)F)c4)c(Cl)c3)c21
Summary of the method: as §1

[11] = compound: CC(C)C1=C2N=C(C=C(N2N=C1)NCC3=CC=CC=C3)NCCCCCCN
Summary of the method: as §1

[12] = compound: CC1=C(C(CC(=O)N1)C2=CC=C(C=C2)C(F)(F)F)C(=O)NC3=C(C=C4C(=C3)C=NN4)F
Summary of the method: as §1

[13] = compound: CC1=C(C2=C(C=C1)C(=O)C3=CC=CC=C3N2CCCN)C
Summary of the method: as §1

[14] = compound: CC1=C(C=C(C=C1)NC(=O)C2=CC(=CC=C2)C(C)(C)C#N)NC3=CC4=C(C=C3)N=CN(C4=O)C
Summary of the method: as §1

[15] = compound: CC1=C(C=C(C=C1)NC(=O)C2=CC(=CC=C2)N(C)C)NC(=O)C3=CC=C(C=C3)O
Summary of the method: as §1

[16] = compound: CC1=CC=C(C=C1)SC2=C3C=C(SC3=CN=C2)C(=O)N
Summary of the method: as §1

Measured: log2 fold change

PIK3C3 (UniProt Q8NEB9)
inactive: erlotinib 0.014 | [1] -0.059 | [2] 0.004 | [3] 0.017 | [4] 0.025 | [5] 0.009 | [6] 0.053 | [7] -0.084 | [8] 0.015 | IRAK-1-4 Inhibitor I 0.081 | ibrutinib -0.056 | [9] -0.021 | ralimetinib -0.023 | [10] -0.096 | [11] 0.015 | [12] -0.032 | [13] -0.015 | [14] -0.002 | [15] -0.011 | [16] -0.056

PCYT1B (UniProt Q9Y5K3)
inactive: erlotinib -0.016 | [1] 0.015 | [2] -0.006 | [3] 0.046 | [4] -0.03 | [5] 0.002 | [6] 0.044 | [7] -0.041 | [8] -0.032 | IRAK-1-4 Inhibitor I -0.023 | ibrutinib -0.051 | [9] -0.007 | ralimetinib 0.003 | [10] 0.013 | [11] -0.042 | [12] -0.039 | [13] -0.03 | [14] 0.016 | [15] -0.002 | [16] 0.026

PDAP1 (UniProt Q13442)
Chain of UniProt Q13442 (Q13442 whole entry, looked up): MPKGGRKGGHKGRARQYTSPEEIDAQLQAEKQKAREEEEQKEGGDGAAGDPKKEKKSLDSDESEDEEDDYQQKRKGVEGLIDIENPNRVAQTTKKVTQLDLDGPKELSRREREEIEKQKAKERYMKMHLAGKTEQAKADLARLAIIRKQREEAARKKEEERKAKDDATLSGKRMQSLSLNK
inactive: erlotinib -0.01 | [1] -0.022 | [2] 0.02 | [3] -0.005 | [4] 0.001 | [5] -0.007 | [6] 0.023 | [7] 0.016 | [8] -0.012 | IRAK-1-4 Inhibitor I 0.026 | ibrutinib -0.042 | [9] -0.012 | ralimetinib -0.002 | [10] -0.065 | [11] 0.011 | [12] -0.046 | [13] 0.043 | [14] -0.015 | [15] -0.02 | [16] -0.008

POLR2M (UniProt P0CAP2)
Chain of UniProt P0CAP2 (P0CAP2 whole entry, looked up): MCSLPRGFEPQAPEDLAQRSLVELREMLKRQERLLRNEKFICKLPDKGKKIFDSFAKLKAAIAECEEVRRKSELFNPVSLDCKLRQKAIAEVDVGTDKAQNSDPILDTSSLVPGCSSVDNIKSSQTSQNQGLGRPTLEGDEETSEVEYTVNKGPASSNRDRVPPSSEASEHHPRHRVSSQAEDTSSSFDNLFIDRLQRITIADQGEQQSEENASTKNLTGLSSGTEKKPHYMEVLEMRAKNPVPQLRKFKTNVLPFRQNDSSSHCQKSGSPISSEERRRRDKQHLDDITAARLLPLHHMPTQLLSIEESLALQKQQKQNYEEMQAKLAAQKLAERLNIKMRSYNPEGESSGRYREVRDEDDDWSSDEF
inactive: erlotinib 0.075 | [1] -0.053 | [2] 0.014 | [3] 0.034 | [4] -0.013 | [5] 0.027 | [6] -0.045 | [7] -0.182 | [8] -0.002 | IRAK-1-4 Inhibitor I 0.026 | ibrutinib -0.011 | [9] 0.014 | ralimetinib -0.018 | [10] -0.042 | [11] -0.001 | [12] -0.014 | [13] -0.046 | [14] -0.055 | [15] -0.008 | [16] 0.007

PRMT8 (UniProt Q9NR22)
Chain of UniProt Q9NR22 (Q9NR22 whole entry, looked up): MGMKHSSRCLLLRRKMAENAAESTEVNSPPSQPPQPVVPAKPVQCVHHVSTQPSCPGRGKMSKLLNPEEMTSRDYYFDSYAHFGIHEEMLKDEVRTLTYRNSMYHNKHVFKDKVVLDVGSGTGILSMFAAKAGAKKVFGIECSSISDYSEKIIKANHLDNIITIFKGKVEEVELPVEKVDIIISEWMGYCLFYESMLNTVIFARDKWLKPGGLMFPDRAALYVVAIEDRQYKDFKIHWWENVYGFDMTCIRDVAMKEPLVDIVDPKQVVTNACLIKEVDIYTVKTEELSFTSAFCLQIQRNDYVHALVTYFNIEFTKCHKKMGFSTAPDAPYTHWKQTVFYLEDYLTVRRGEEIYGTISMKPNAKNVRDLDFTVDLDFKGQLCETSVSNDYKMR
inactive: erlotinib 0.01 | [1] -0.003 | [2] 0.009 | [3] -0.046 | [4] -0.015 | [5] 0.024 | [6] -0.031 | [7] -0.012 | [8] 0.013 | IRAK-1-4 Inhibitor I 0.024 | ibrutinib -0.073 | [9] -0.012 | ralimetinib 0.036 | [10] -0.018 | [11] 0.003 | [12] -0.028 | [13] 0.009 | [14] 0.032 | [15] 0.002 | [16] 0.007

PIK3CB (UniProt P42338)
Chain of UniProt P42338 (P42338 whole entry, looked up): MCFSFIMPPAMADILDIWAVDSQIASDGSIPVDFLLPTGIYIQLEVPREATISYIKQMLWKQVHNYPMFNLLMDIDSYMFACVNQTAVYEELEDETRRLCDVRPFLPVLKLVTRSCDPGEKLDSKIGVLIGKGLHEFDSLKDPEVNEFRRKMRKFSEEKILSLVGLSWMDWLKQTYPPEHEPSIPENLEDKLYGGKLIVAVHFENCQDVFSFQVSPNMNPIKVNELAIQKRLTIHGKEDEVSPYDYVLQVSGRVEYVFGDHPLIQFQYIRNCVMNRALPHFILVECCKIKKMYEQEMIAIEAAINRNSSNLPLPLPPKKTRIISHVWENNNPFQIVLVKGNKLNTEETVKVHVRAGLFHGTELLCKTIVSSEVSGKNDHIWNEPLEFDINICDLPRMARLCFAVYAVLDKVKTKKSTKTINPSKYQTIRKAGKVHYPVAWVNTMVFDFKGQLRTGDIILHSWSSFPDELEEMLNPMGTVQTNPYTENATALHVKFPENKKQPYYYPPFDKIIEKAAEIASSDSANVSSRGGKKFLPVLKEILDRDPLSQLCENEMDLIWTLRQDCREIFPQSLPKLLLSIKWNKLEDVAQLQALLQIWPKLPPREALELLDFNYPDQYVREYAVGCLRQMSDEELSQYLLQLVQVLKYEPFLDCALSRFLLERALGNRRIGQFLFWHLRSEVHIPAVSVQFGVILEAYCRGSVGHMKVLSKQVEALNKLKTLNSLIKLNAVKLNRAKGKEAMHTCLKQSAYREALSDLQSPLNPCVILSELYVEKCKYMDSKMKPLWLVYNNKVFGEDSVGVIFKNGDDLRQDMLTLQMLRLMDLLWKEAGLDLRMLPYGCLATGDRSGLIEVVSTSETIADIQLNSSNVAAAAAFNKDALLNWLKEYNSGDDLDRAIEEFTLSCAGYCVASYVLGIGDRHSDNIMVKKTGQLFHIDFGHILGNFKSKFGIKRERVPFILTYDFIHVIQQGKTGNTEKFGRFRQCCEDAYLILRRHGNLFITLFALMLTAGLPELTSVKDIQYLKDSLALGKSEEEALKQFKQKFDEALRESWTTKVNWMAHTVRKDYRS
inactive: erlotinib -0.024 | [1] -0.014 | [2] -0.045 | [3] 0.159 | [4] 0.412 | [5] 0.019 | [6] 0.095 | [7] 0.002 | [8] 0.052 | IRAK-1-4 Inhibitor I 0.037 | ibrutinib -0.009 | [9] 0.388 | ralimetinib -0.011 | [10] -0.005 | [11] -0.076 | [12] -0.003 | [13] 0.035 | [14] -0.012 | [15] 0.056 | [16] 0.018

PFAS (UniProt O15067)
inactive: erlotinib 0.014 | [1] 0.03 | [2] 0.006 | [3] 0.015 | [4] 0.011 | [5] -0.017 | [6] -0.018 | [7] -0.026 | [8] 0.001 | IRAK-1-4 Inhibitor I -0.006 | ibrutinib -0.007 | [9] -0.016 | ralimetinib 0.03 | [10] 0.006 | [11] 0.003 | [12] -0.015 | [13] -0.003 | [14] -0.041 | [15] 0.032 | [16] 0.002

PPP2R5C isoform 5 (UniProt Q13362)
inactive: erlotinib -0.013 | [1] -0.025 | [2] -0.009 | [3] -0.025 | [4] 0.016 | [5] -0.002 | [6] -0.039 | [7] 0.01 | [8] 0.027 | IRAK-1-4 Inhibitor I 0.013 | ibrutinib -0.002 | [9] 0.012 | ralimetinib -0.021 | [10] -0.036 | [11] -0.037 | [12] -0.038 | [13] 0.02 | [14] 0.002 | [15] 0.014 | [16] 0.037

PCF11 (UniProt O94913)
Chain of UniProt O94913 (O94913 whole entry, looked up): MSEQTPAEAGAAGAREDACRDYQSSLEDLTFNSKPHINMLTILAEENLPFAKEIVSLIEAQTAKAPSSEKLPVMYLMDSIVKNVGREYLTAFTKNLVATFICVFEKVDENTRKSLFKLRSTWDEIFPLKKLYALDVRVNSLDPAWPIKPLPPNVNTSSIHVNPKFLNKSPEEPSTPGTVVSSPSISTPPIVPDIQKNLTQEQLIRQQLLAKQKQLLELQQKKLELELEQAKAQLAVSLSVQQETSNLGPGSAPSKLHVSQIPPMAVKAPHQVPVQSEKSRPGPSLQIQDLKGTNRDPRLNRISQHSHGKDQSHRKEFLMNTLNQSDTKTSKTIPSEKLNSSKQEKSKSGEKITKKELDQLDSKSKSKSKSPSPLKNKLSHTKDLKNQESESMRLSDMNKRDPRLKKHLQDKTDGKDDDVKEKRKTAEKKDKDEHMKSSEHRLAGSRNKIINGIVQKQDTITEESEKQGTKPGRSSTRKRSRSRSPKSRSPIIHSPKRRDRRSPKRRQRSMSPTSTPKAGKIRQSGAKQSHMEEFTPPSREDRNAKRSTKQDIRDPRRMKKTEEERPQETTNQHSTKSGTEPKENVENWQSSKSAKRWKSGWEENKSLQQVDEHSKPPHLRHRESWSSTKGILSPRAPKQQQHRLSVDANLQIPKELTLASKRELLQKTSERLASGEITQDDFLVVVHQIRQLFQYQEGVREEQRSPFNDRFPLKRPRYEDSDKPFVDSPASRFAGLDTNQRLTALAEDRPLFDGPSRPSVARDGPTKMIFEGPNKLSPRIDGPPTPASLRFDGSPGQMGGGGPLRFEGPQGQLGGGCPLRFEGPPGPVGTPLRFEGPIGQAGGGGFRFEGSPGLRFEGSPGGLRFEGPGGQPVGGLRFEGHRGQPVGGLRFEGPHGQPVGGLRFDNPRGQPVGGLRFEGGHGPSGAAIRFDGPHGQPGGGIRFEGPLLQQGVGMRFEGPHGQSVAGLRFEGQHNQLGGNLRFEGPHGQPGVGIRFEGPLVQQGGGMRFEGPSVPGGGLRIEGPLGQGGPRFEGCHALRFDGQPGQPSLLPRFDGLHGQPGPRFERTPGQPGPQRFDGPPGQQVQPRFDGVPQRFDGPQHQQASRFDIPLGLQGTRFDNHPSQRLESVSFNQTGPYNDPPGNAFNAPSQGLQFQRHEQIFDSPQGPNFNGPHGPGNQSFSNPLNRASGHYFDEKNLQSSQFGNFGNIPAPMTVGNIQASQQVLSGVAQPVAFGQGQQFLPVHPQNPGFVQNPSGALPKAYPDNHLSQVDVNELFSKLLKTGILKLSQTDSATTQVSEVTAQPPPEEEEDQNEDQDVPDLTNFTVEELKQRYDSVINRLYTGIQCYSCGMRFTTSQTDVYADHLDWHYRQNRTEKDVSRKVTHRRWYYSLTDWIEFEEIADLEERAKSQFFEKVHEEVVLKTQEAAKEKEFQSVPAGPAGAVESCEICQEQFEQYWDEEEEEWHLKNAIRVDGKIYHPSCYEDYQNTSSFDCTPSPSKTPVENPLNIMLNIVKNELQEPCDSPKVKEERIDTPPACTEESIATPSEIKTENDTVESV
inactive: erlotinib 0.031 | [1] -0.063 | [2] 0.014 | [3] 0.008 | [4] -0.044 | [5] -0.025 | [6] -0.028 | [7] 0.005 | [8] 0.005 | IRAK-1-4 Inhibitor I -0.017 | ibrutinib -0.027 | [9] -0.006 | ralimetinib -0.005 | [10] -0.02 | [11] 0.022 | [12] 0.03 | [13] -0.02 | [14] -0.021 | [15] 0.045 | [16] -0.02

PTMA (UniProt P06454)
Chain of UniProt P06454 (P06454 whole entry, looked up): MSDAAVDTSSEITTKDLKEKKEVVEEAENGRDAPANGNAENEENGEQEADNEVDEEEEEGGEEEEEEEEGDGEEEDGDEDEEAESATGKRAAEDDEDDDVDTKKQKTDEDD
inactive: erlotinib -0.002 | [1] 0.062 | [2] 0.067 | [3] -0.013 | [4] -0.002 | [5] 0.01 | [6] -0.017 | [7] -0.009 | [8] -0.017 | IRAK-1-4 Inhibitor I -0.037 | ibrutinib 0.015 | [9] 0.028 | ralimetinib -0.121 | [10] 0.009 | [11] 0.004 | [12] -0.068 | [13] 0.006 | [14] 0.023 | [15] -0.015 | [16] 0.002

PLEKHA5 isoform 6 (UniProt Q9HAU0)
Chain of UniProt Q9HAU0 (Q9HAU0 whole entry, looked up): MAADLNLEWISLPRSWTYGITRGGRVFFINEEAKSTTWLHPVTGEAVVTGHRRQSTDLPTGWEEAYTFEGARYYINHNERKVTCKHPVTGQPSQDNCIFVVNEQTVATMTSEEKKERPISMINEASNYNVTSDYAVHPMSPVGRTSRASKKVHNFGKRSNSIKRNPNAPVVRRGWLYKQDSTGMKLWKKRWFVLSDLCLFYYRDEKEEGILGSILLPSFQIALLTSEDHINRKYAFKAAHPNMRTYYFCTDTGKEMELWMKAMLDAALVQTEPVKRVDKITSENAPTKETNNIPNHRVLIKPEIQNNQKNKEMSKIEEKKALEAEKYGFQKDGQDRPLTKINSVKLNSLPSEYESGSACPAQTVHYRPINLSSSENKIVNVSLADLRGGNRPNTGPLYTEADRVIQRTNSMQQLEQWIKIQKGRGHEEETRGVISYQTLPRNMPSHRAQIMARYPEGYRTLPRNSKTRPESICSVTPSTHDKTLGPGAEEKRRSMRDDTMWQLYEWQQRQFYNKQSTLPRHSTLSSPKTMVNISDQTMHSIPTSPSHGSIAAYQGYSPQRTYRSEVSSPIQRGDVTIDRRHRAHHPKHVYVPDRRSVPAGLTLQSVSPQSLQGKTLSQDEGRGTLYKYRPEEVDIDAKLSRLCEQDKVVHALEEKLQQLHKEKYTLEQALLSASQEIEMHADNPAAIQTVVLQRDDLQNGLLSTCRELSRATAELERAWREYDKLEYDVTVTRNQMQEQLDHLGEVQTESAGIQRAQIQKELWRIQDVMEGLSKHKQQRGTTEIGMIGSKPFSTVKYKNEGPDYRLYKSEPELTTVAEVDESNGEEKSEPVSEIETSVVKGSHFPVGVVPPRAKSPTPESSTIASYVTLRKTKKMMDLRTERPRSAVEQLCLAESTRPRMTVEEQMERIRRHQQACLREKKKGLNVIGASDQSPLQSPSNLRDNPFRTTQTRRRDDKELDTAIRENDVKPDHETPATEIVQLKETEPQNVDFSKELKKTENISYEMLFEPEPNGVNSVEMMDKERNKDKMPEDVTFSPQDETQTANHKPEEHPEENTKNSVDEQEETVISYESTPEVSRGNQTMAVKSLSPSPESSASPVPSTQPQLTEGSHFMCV
inactive: erlotinib -0.007 | [1] -0.021 | [2] 0.016 | [3] -0.058 | [4] 0.087 | [5] -0.021 | [6] -0.007 | [7] -0.002 | [8] -0.04 | IRAK-1-4 Inhibitor I 0.019 | ibrutinib 0.075 | [9] 0.003 | ralimetinib -0.004 | [10] -0.001 | [11] 0.069 | [12] -0.013 | [13] -0.033 | [14] 0.028 | [15] 0.022 | [16] -0.036

PIP4K2B (UniProt P78356)
inactive: erlotinib 0.038 | [1] -0.193 | [2] -0.021 | [3] 0.012 | [4] 0.096 | [5] 0.067 | [6] 0.013 | [7] 0.032 | [8] -0.02 | IRAK-1-4 Inhibitor I -0.019 | ibrutinib -0.002 | [9] 0.043 | ralimetinib 0.016 | [10] 0.023 | [11] -0.032 | [12] -0.043 | [13] -0.022 | [14] 0.087 | [15] -0.044 | [16] -0.031

PCLAF (UniProt Q15004)
Chain of UniProt Q15004 (Q15004 whole entry, looked up): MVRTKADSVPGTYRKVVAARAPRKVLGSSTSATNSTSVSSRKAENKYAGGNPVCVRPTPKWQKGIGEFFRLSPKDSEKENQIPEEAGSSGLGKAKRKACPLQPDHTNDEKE
inactive: erlotinib 0 | [1] -0.026 | [2] 0.057 | [3] -0.006 | [4] -0.059 | [5] -0.015 | [6] 0.012 | [7] 0.037 | [8] -0.052 | IRAK-1-4 Inhibitor I 0.016 | ibrutinib 0.025 | ralimetinib 0.035 | [10] -0.014 | [11] -0.011 | [12] 0.003 | [13] -0.041 | [14] 0.034 | [15] -0.005
